Source: PubChem BioAssay (Sanford-Burnham Center for Chemical Genomics)
This is a sample that favours compounds with a hit; in the whole collection about 31% have one here.
CYP2C19 act: increases human CYP2C19 enzyme activity; P33261; recombinant CYP2C19, luciferin-H EGE luminescence; active compounds read high; 0 = fully inhibited enzyme, 1 = untreated enzyme; activation factor at 5 µM; 96,000 tested, under 10 active; AID 1025;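 active means activation factor of at least 2 at 5 µM in the primary screen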;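 further: 0 = wells with 2.5 mM tranylcypromine and 1 = vehicle-only wells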
PLAP activator: human PLAP activation; activation fold at 20 µM; P05187; purified PLAP enzyme, luminescent substrate read-out; active compounds read high; hit rate 1.2% among 96,000; in the data active means activation fold above about 2
Target sequence (P05187 whole entry, looked up): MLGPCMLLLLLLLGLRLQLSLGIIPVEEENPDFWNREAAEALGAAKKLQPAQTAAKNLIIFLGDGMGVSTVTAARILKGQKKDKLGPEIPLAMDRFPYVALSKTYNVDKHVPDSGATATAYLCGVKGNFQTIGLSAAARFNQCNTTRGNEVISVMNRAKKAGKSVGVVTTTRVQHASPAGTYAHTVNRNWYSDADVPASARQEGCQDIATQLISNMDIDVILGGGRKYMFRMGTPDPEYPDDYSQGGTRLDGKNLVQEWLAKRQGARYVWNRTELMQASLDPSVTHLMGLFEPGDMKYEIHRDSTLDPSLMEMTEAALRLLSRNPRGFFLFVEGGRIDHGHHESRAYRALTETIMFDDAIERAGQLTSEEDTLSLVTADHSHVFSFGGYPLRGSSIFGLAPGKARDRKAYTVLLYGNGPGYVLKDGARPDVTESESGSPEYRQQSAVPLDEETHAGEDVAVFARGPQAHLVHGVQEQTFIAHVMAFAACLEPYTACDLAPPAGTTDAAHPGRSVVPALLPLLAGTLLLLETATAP
CYP2C9 act: activators of human CYP2C9; AID 1024; P11712; activation factor at 5 µM; recombinant CYP2C9, luciferin-H conversion, luminescence; active compounds read high; factor 1 = untreated enzyme, 0 = blocked; hit rate 1.4% among 96,000;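 active means activation factor of 2 or more for CYP2C9 at a 5 µM dose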;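 further: 0 = sulfaphenazole-blocked wells and 1 = vehicle-only wells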
CYP2C19 inh: human CYP2C19 inhibition. AID 778. P33261. hit rate 21% among 96,000. inhibition, % at 5 µM. CYP2C19 Supersomes, luciferin-H EGE luminescence, 30 min;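 active means CYP2C19 inhibition above a set limit at 5 µM in the primary screen, cut at about 50% in these data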;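 further: plate controls were negative control wells for no effect and 2.5 mM tranylcypromine positive control for full effect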
CYP2C9 inh: human CYP2C9 inhibition; CYP2C9 Supersomes, luciferin-H conversion, luminescence; hit rate 20% among 96,000; inhibition, % at 5 µM; P11712;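 active means blocking of liver enzyme CYP2C9 beyond about 50% at 5 µM, limit read from the data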
* marks the source's active call; other numbers are inactive results.

SMILES | CYP2C19 act | PLAP activator | CYP2C9 act | CYP2C19 inh | CYP2C9 inh
C=CCN=c1sc(C(=O)OC)cc(=O)n1CC=C | 0.5 | 1.1 | 0.8 | 51.8* | 18.5
CCCNC(=O)CN(CCc1ccccc1)S(C)(=O)=O | 0.2 | 0.9 | 1.1 | 76.5* | -8.7
CCCN(CCC)C(=O)CC(c1ccccc1)c1cc(Br)ccc1O (configuration not stated) | 0.6 | 1.4 | 0.6 | 43.4 | 42.2
COc1ccc(-c2nnc(SCC(=O)NC(C)c3ccccc3)o2)cc1 (configuration not stated) | 0.4 | 0.9 | 1.3 | 59.2* | -31.8
Cc1ccc(-c2noc(CN(C(=O)CCN3C(=O)c4ccccc4C3=O)C(C)C)n2)cc1 | 0.8 | 1.5 | 0.7 | 24.3 | 31.1
O=C1Cn2c(nc3ccccc32)N1c1ccccc1F | 0.6 | 0.9 | 1 | 37.1 | 1.9
O=S(=O)(NCCSc1nc2ccccc2o1)c1ccccc1 | 0.1 | 0.8 | 0.3 | 89.4* | 72.9*
CS(=O)(=O)Nc1ccc(S(=O)(=O)NCCc2ccccc2)cc1 | 0.9 | 1.2 | 0.9 | 13.8 | 12.0
Cc1ccc(/C=c2\sc3n(c2=O)CN(c2ccc(Br)cc2)CN=3)o1 | 0.7 | 1 | 0.4 | 33.5 | 62.0*
Cc1ccc(-c2noc(CN(C(=O)CCCCCN3C(=O)c4ccccc4C3=O)C(C)C)n2)cc1 | 0 | 1.4 | 0.1 | 96.3* | 90.9*
Cc1ccc(Cn2c(NCCc3ccccc3)nc3c2c(=O)n(C)c(=O)n3C)cc1 | 1 | 1 | 0.9 | 0.6 | 12.7
COc1ccc(N2CCN(C(=O)C3CCCO3)CC2)cc1 (configuration not stated) | 0.9 | 1.1 | 1.1 | 10.7 | -12.6
CCOC(=O)/C(C#N)=C1/SC(C)C(=O)N1c1ccc(Br)cc1 (configuration not stated) | 0 | 1.3 | 0.3 | 95.4* | 71.8*
N#Cc1c(-c2ccc3c(c2)OCO3)ccn2nc(-c3cccc(C(F)(F)F)c3)nc12 | 0.6 | 0.9 | 0.9 | 37.8 | 9.6
CN(Cc1ccc(-n2cccn2)cc1)C(=O)c1cnn2c1NC(c1ccco1)CC2C(F)(F)F (configuration not stated) | 0.5 | 1.5 | 0.2 | 48.9 | 78.2*
CCOC(=O)c1ccccc1NC(=O)/C=C/c1cc(OC)c(OC)c(OC)c1 | 1.1 | 0.9 | 1.1 | -7.1 | -11.6
COc1ccc2cc3cc(C(=O)Nc4ccccc4N4CCN(C)CC4)oc3nc2c1 | 0.4 | 1.5 | 0.7 | 61.2* | 25.6
CCNc1nc2c(c(=O)n(Cc3ccccc3)c(=O)n2C)n1Cc1ccccc1 | 0.2 | 1.6 | 0.1 | 84.3* | 90.1*
Cc1cc(C)nc(SCC2COc3ccccc3O2)n1 (configuration not stated) | 0.5 | 1.1 | 0.8 | 46.9 | 17.4
COC(=O)CCC(=O)NC(=S)Nc1cc(Cl)ccc1Cl | 0.5 | 0.9 | 0.5 | 54.3* | 53.4*
COC(=O)c1cc(Br)c(=O)n(-c2ccc(F)cc2)c1 | 0.1 | 1 | 0.9 | 89.2* | 14.7
Cc1ccc2cc(C(c3nnnn3C(C)(C)C)N3CCCCCC3)c(=O)[nH]c2c1 (configuration not stated) | 0.7 | 1.6 | 0.3 | 31.9 | 65.0*
O=C(CCc1c[nH]c2ccccc12)NC1CC1 | 0.6 | 0.9 | 0.9 | 40.3 | 6.6
COc1cc(NC(=S)Nc2cccc(Cl)c2Cl)c(OC)cc1Cl | 0.9 | 0.9 | 1.1 | 8.6 | -5.9
Cc1ccc(S(=O)(=O)N2CCCCC2)cc1C(=O)Nc1ccc(N2CCOCC2)cc1 | 0.9 | 1 | 1 | 8.0 | 4.7
SMILES | CYP2C19 act | PLAP activator | CYP2C9 act | CYP2C19 inh | CYP2C9 inh
O=C(O)c1ccccc1C(=O)N1CC=C(c2ccccc2)CC1 | 1.2 | 0.9 | 1.1 | -16.5 | -6.3
CCOC(=O)CN1CC23C=CC(O2)C(C(=O)Nc2ccc(F)c(C)c2)C3C1=O (configuration not stated) | 0.6 | 1.7 | 1 | 36.3 | -0.5
COC(=O)c1ccc(CSc2nc3scc(-c4cccs4)c3c(=O)[nH]2)o1 | 0.8 | 1.5 | 0.4 | 24.5 | 57.2*
O=C(CCN1CCN(Cc2ccccc2)CC1)Nc1cccc(Cl)c1 | 0.6 | 1.7 | 0.5 | 39.1 | 54.1*
N#CC1=C(SCc2ccccc2)NC(=O)CC1c1ccco1 (configuration not stated) | 0.7 | 0.8 | 0.3 | 28.2 | 71.3*
COc1ccc(CC(=O)N2CCN(c3ccc(C4=NNC(=O)CC4C)cc3)CC2)cc1 (configuration not stated) | 0.9 | 1 | 0.9 | 6.4 | 6.1
COc1ccc(C(=O)C(CO)Oc2ccccc2OC)cc1OC (configuration not stated) | 0.7 | 1.2 | 1.1 | 30.1 | -10.2
Cc1ccc(CC(=O)N2CCOCC2)cc1 | 0.7 | 0.9 | 1.1 | 30.1 | -5.6
O=C(NCCC1=CCCCC1)C1COc2ccccc2O1 (configuration not stated) | 0.1 | 1.3 | 0.4 | 87.2* | 58.3*
COc1ccc(-c2ccnc(-c3ccc(OCCCF)cc3)n2)cc1 | 0.8 | 1 | 0.5 | 20.0 | 51.2*
NCCc1nnc(SCc2ccccc2)o1 | 0.2 | 0.9 | 0.3 | 78.7* | 65.7*
Cc1c(C#N)c2ccccc2n1CC(=O)NC(C)c1ccccc1 (configuration not stated) | 0.1 | 1.2 | 0.4 | 87.3* | 58.8*
CN1C(=O)S/C(=C/c2cccnc2)C1=O | 1.1 | 1.4 | 1 | -9.1 | -0.6
C=CCOc1c(Br)cc(CNn2nnnc2N)cc1OCC | 0.6 | 1 | 0.9 | 37.3 | 6.2
COc1ccc(OCCC(=O)N2CCCCC2)cc1 | 0.1 | 1.1 | 0.9 | 85.3* | 13.7
OC(CNCC(c1ccco1)N1CCCCC1)c1ccccc1 (configuration not stated) | 0.8 | 1 | 1 | 17.8 | 0.3
COC(=O)c1ccccc1NC(=O)Cn1c(CCC(=O)O)ccc1-c1cccs1 | 0.5 | 1.6 | 0.7 | 53.3* | 33.4
O=C(COC(=O)CNC(=O)C1CCCCC1)Nc1ccc2ccccc2c1 | 0.3 | 0.9 | 0.6 | 69.0* | 35.5
O=C(NCCCn1ccnc1)c1ccccc1NS(=O)(=O)c1ccc(F)c(F)c1 | 0 | 1.4 | 0 | 99.2* | 99.5*
CCC(Sc1nc2ccccc2c(=O)n1CCN1CCOCC1)C(=O)NCc1cccnc1 (configuration not stated) | 0.6 | 1.4 | 0.2 | 39.1 | 77.9*
Cc1cc(C)nc(N2CCC(C(=O)Nc3cccc(C(F)(F)F)c3)CC2)n1 | 0.7 | 1.2 | 1.3 | 31.7 | -34.2
